Each structure is given as a SMILES string. Results filed as inconclusive are left out. The source made the active and inactive calls. Unless noted, the call rests on the fitted dose curve; in most records, active means well fitted curve in the direction sought with a large enough effect; inconclusive means small, poorly fitted or top-dose-only effect, or another doubt; inactive means no such curve, though single readings can be large; an effect the other way counts as inactive or inconclusive.

This passage reports activity, Potency and activity change, negative = inhibition results from PubChem BioAssay (NCATS).

Assay [1] concerns the target Catechol O-methyltransferase (Homo sapiens) (UniProt P21964). Description: Confirmatory Screen for Target Class Profiling of Small Molecule Inhibitors of Methyltransferases (AID 1745852; calls by dose curve; further: potency means the concentration at half of the fitted maximal effect; on activity change, negative = inhibition: on the % scale 0 is the no-effect control and ±100 the full control effect). As to conditions: MTase-Glo luminescence, SAH detection, recombinant enzyme; measured here: COMT max response; stronger effect = lower value.
The target of assay [2] is Guanidinoacetate N-methyltransferase (Homo sapiens) (UniProt Q14353). The assay is described as above. The settings on record: MTase-Glo luminescence, SAH detection, recombinant enzyme; activity change, negative = inhibition: at 57.3 µM (top of the series) unless noted; series mostly up to 57.3 µM.
In assay [3] the target is Nicotinamide N-methyltransferase (Homo sapiens) (UniProt P40261). The description is as above. As to conditions: MTase-Glo luminescence, SAH detection, recombinant enzyme; measured here: NNMT max response; stronger effect = lower value.
Nicotinamide N-methyltransferase (Homo sapiens), sequence (P40261 whole entry, looked up): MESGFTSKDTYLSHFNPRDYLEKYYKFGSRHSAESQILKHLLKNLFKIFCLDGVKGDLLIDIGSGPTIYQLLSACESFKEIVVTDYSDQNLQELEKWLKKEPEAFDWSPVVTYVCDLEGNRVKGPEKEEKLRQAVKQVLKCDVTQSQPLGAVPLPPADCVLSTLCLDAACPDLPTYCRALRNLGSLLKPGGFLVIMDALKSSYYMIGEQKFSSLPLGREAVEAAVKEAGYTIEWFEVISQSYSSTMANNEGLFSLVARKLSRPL
For assay [4], the target named is Phenylethanolamine N-methyltransferase (Homo sapiens) (UniProt P11086). The description is as above. The settings on record: MTase-Glo luminescence, SAH detection, recombinant enzyme; measured here: PNMT max response; stronger effect = lower value.
Phenylethanolamine N-methyltransferase (Homo sapiens), sequence (P11086 whole entry, looked up): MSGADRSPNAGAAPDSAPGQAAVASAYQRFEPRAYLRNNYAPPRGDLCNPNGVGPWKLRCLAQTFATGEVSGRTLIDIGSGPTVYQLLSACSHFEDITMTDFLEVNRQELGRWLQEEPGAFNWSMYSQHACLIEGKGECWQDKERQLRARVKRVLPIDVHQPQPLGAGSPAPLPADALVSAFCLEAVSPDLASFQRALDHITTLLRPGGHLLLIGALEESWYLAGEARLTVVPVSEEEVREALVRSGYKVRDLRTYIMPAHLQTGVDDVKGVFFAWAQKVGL
The target of assay [5] is Glutathione peroxidase 1 (Homo sapiens) (UniProt P07203). Description: Primary qHTS Assay for Inhibitors of Recombinant Selenoprotein Glutathione Peroxidase 1 (GPX1) (AID 1845191). Further: nearly all actives have a fitted effect of over 65% in size. The settings on record: recombinant GPX1, GR-coupled NADPH fluorescence, 15 min; series mostly up to 48.8 µM. In short, it runs like this: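 Recombinant GPX1 (10 nM final) was preincubated with compound for 30 min at room temperature, then reacted with 1 mM GSH, 0.5 mM CHP, 0.5 mM NADPH and 100 nM glutathione reductase; NADPH fluorescence (340/450 nm) was read at 0 and 15 min.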
Glutathione peroxidase 1 (Homo sapiens), sequence (P07203 whole entry, looked up): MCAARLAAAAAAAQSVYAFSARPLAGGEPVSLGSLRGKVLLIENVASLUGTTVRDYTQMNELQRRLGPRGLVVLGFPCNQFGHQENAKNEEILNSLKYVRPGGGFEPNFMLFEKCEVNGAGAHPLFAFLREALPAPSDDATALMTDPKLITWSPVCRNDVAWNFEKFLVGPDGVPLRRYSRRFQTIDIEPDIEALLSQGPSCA
Background: qHTS replaces the single test concentration by a dilution series.

The target of assay [6] is Phospholipid hydroperoxide glutathione peroxidase GPX4 (Homo sapiens) (UniProt P36969). Description: Primary qHTS Assay for Inhibitors of Recombinant Selenoprotein Glutathione Peroxidase 4 (GPX4) (AID 1845192). Further: nearly all actives have a fitted effect of over 65% in size. On activity change, negative = inhibition: on the % scale 0 is the no-effect control and ±100 the full control effect. The settings on record: recombinant GPX4, GR-coupled NADPH fluorescence, 15 min; series mostly up to 50 µM. In short, it runs like this:
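GR-coupled readout: 100 nM GR, 1 mM GSH, 0.5 mM NADPH; NADPH fluorescence (ex 340/em 450 nm) read at t=0 and after 15 min RT. GPX4 200 nM, preincubated 30 min with compound; substrate 0.5 mM CHP.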

Assay [7] has as its target Luciferin 4-monooxygenase (Photinus pyralis) (UniProt P08659). Description: Primary firefly luciferase (FLuc) qHTS assay for identification of artifact compounds. (AID 1845220). Further: nearly all actives have a fitted effect of over 60% in size.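 On activity change, negative = inhibition: plate controls were DMSO vehicle for no effect and no enzyme for full effect.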 As to conditions: purified firefly luciferase, luminescence, 5 min; series mostly up to 54.1 µM. In short, it runs like this:
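Reaction readout was CCD-imaged luminescence, taken 5 min after adding 10 nM purified firefly enzyme to compound-treated wells holding 10 uM luciferin and ATP in pH 7.6 buffer.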

The nature of assay [8]: Primary fluorescence-based thiol-reactive (MSTI) qHTS assay for identification of artifact compounds. (AID 1845221). Further: nearly all actives have a fitted effect of over 65% in size. Further: potency means the concentration at half of the fitted maximal effect. The settings on record: MSTI thiol-reactivity probe, 1 h; series mostly up to 53.8 µM. The method in brief:
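MSTI probe at 4 uM final in 2% DMSO/PBS pH 7.4; compounds, 1 h at room temperature in dark. Fluorescence Ex/Em 525/598 nm, normalised to Acetyl-MSTI and MSTI, fitted to 4-parameter Hill.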

Assay [9] concerns Nanoluciferase (engineered Oplophorus gracilirostris luciferase). Description: Primary Nanoluciferase (NLuc) qHTS assay for identification of artifact compounds. (AID 1845222).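 Further: 0% = DMSO and -100% = no enzyme.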 The settings on record: NLuc-conditioned medium, Nano-Glo luminescence, 5 min; series mostly up to 54.1 µM. The method in brief: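 Concentration-response data were obtained by luminescence after 5 min with Nano-Glo substrate at 1:100. The enzyme was diluted S16 NLuc-expressing cell medium, preincubated with compound for 15 min at RT. Curves were fitted with a 4-parameter Hill model.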

A short description of assay [10]: Primary redox qHTS assay for identification of artifact compounds. (AID 1845223).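 Further: 0% = DMSO and 100% = reference compound.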 The settings on record: Amplex Red/HRP redox cycling with DTT, fluorescence; series mostly up to 53.8 µM. The method in brief:
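Amplex Red (25 uM) and HRP (250 mU/mL) in HBSS, with compounds for 15 min, then 250 uM DTT for 30 min, room temperature, dark. Fluorescence 525/598 nm read; normalized to DMSO and 10 uM DA3003; Hill fit.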

Catechol O-methyltransferase (Homo sapiens), sequence (P21964 whole entry, looked up): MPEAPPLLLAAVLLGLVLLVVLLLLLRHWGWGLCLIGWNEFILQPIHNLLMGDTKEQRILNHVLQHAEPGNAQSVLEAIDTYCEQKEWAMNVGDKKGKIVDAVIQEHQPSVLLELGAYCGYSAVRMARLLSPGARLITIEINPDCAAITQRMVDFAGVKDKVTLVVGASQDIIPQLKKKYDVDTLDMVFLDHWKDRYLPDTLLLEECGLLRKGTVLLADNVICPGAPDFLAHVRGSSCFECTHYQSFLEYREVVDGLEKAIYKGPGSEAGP
Phospholipid hydroperoxide glutathione peroxidase GPX4 (Homo sapiens), sequence (P36969 whole entry, looked up): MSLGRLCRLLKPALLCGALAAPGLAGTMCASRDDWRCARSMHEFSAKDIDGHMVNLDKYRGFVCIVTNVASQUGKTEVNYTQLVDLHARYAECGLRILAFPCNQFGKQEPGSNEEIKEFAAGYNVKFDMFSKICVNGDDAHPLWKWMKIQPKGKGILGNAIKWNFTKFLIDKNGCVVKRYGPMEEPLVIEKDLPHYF

Turning to `COc1cc2ncnc(Nc3cccc(I)c3)c2cc1OC`, the activity in assay [1] is -55.8%; in [3] it was -40.1%; in [4] it was -56.9%. Further, the Potency in assay [2] was 34.1 µM (active). Moreover, the Potency entry in assay [5], in assay [6], in assay [7], in [8], in [9] and in assay [10] was “inactive” each time.
With `C=CC(=O)Nc1cccc(Nc2nc(Nc3ccc(OCCOC)cc3)ncc2F)c1`, the activity in assay [1] is -40.1%; in assay [3], -65.2%; in assay [4], -40.1%. In addition, the Potency was 27.1 µM (active) in [2] and 4.74 µM (active) in assay [8]. The Potency entry in assay [5], in [6], in [7] and in assay [9] was “inactive” each time.
`NC(N)=NC(=O)c1cnn(-c2cccc3ncccc23)c1C1CC1`: the activity was -9.86% in assay [1], -53.6% in assay [3] and -5.56% in assay [4]. In assay [2], the activity change, negative = inhibition was -8.74%. Besides, the Potency result in assay [5], in [6], in assay [7], in [8], in assay [9] and in assay [10] was “inactive” each time.
As to `C=C1C(=O)OC2/C=C(\CO)CC/C=C(\C=O)C(OC)C(OC(=O)C(C)CC)C12` (stereo not drawn), the activity in assay [1] is -88.5%; in assay [3], 4.11%; in assay [4], 1.39%. The activity change, negative = inhibition in assay [2] amounted to 0% [at 29.8 µM]. For the same compound, the Potency entry in assay [5], in assay [6], in assay [7], in [9] and in assay [10] was “inactive” throughout. Moreover, the Potency in assay [8] is 4.12 µM (active).
Regarding `O=C(c1ccc(Cl)cc1)N1CCN(c2ccnc3cc(Cl)ccc23)CC1`, the activity is -6.44% in assay [1], -41.3% in assay [3] and -10.9% in assay [4]. In addition, the activity change, negative = inhibition in assay [2] was -4.09%. The Potency result in assay [5], in [6], in [7], in assay [8], in assay [9] and in assay [10] was “inactive” throughout.
With `CC(C)(C[C@@](O)(Cc1cc2ccncc2[nH]1)C(F)(F)F)c1cc(F)ccc1O`, the activity was 1.72% in assay [1], -1.53% in assay [3] and -1.87% in assay [4]. The activity change, negative = inhibition in [2] stood at 0%. Also, the Potency result in [5], in assay [6], in [7], in assay [8], in [9] and in assay [10] was “inactive” throughout.
Take `O=C(c1ccccc1)c1c(O)cc(O)cc1O[C@@H]1O[C@H](CO)[C@@H](O)[C@H](O)[C@H]1O`: the values for the activity in assay [1], in assay [3] and in [4] were -80.6%, -5.29% and -6.01%, respectively. The activity change, negative = inhibition in assay [2] was -2.61%. The Potency entry in assay [5], in assay [6], in [7] and in assay [9] was “inactive” throughout. Moreover, the Potency in assay [8] was 13.1 µM (active).
As for `C=C1C(=O)OC2C1CCC1(C)C(O)CCC(=C)C21` (stereo not drawn), the figures for the activity in assay [1], in assay [3] and in assay [4] were -62.8%, 1.08% and -1.43%, respectively. The activity change, negative = inhibition in assay [2] is -2.15%. In addition, the Potency entry in assay [5], in [6], in assay [7], in assay [9] and in [10] was “inactive” throughout. Also, the Potency in assay [8] is 11.9 µM (active).
`COc1ccc(CCc2nc3c(C)c(-c4c(C)noc4C)c(C)cc3n2CCN2CCOCC2)cc1`: the activity in assay [1] is 6.34%; in [3] it was -28%; in [4], 1.27%. In addition, the activity change, negative = inhibition in assay [2] was 5.22%. The Potency entry in [5], in assay [6], in assay [7], in assay [8] and in [9] was “inactive” each time.
Take `CCNC(=O)C#Cc1ccc2c(C(=Nc3ccc(CN(C)C)cc3)c3ccccc3)c(O)[nH]c2c1`: the activity in assay [1] is -20.9%; in assay [3], -31%; in assay [4], -19.5%. Moreover, the activity change, negative = inhibition in [2] is -11.9% [at 29.8 µM]. The Potency entry in [5], in [6], in assay [7], in assay [8] and in [9] was “inactive” each time.
Regarding `Cc1c(OCc2cccc(-c3ccc(C(=O)O)cc3)c2)cc2c(c1C)C(=O)C(C1CCCC1)C2` (stereo not drawn), the activity in [1] was -4.94%; in assay [3], -40.4%; in assay [4] it was -6.25%. In addition, in [2], the activity change, negative = inhibition is -6.27%. Besides, the Potency entry in [5], in [6], in [7], in [8], in assay [9] and in [10] was “inactive” each time.
On to `COc1ccc(CCN(C)CCCOc2nsc(-c3ccccc3)n2)cc1OC`, for which the activity was -5.88% in [1], -34.1% in assay [3] and -10.5% in assay [4]. In addition, in [2], the activity change, negative = inhibition is -0.0909%. Moreover, the Potency entry in assay [5], in assay [6], in assay [7], in assay [8] and in [9] was “inactive” each time.
Regarding `CC(C)(O)C(=O)N1CCN(c2ccc(C(F)(F)F)c(C3=C(c4c[nH]c5ccccc45)C(=O)NC3=O)c2)CC1`, the figures for the activity in [1], in assay [3] and in [4] were -37.9%, -37% and -34.7%, respectively. For the same compound, the Potency in assay [2] is 30.4 µM (active); in [8], 3.36 µM (active). The Potency result in [5], in assay [6], in [7], in assay [9] and in assay [10] was “inactive” in each case.
Regarding `Fc1ccc2[nH]ccc2c1-c1nc(N2CCOCC2)c2sc(CN3CCN(CC4CC4)CC3)cc2n1`, the activity in assay [1] was -1.17%; in [3], -62.5%; in assay [4] it was -22.1%. For the same compound, the activity change, negative = inhibition in assay [2] is 0%. The Potency entry in assay [5], in assay [6], in [7], in assay [8], in [9] and in assay [10] was “inactive” throughout.
In the case of `CC(C)C[C@H](CO)Nc1nc(S[C@@H](C)c2ccccc2)nc2nc(N)sc12`, the activity was -3.51% in [1], -40.8% in assay [3] and -2.5% in assay [4]. Besides, the activity change, negative = inhibition in assay [2] came to 1.87%. For the same compound, the Potency entry in [5], in assay [6], in assay [7], in assay [8], in [9] and in assay [10] was “inactive” throughout.
Take `Cc1nnc(C[C@@H]2C=C(c3ccc(Cl)cc3)c3ccccc3-n3c(C)nnc32)o1`: the figures for the activity in [1], in assay [3] and in assay [4] were -1.31%, -21% and 3.69%, respectively. Moreover, the Potency entry in [2], in assay [5], in assay [6], in assay [7], in assay [8] and in [9] was “inactive” throughout.
For `CC(C)c1cc2c(N3CCN(C4=NCC(C)(C)S4)CC3)ncnc2s1`, the values for the activity in assay [1], in assay [3] and in assay [4] were -1.24%, -65.8% and -7.2%, respectively. In addition, the activity change, negative = inhibition in [2] was determined as 0.38%. The Potency result in [5], in [6], in assay [7], in assay [8], in assay [9] and in assay [10] was “inactive” throughout.
Turning to `Nc1ncnc2c1c(-c1ccc(Oc3ccccc3)cc1)nn2[C@@H]1CCCNC1`, the activity in assay [1] was -13.8%; in assay [3], -54%; in [4] it was -19%. Also, the activity change, negative = inhibition in [2] was -5.27%. In addition, the Potency result in [5], in assay [6], in assay [7], in [8] and in [9] was “inactive” each time.
